Results from publication PMC5700166.
Residue numbers refer to the chain shown, from its start.

How the values were obtained:
Experiment in all cases: protein-binding microarray (PBM); PBM: ~300 nM protein, 6 mM HEPES pH 7.8, 80 mM KCl, 0.5 mM EDTA, 0.5 mM EGTA, 6% glycerol, 35 ng/ul poly-dIdC, 1% milk, 1 h, room temperature; Ap Aiptasia and Nv Nematostella (sea anemones) / Co Capsaspora / Aq Amphimedon (sponge) / Dm Drosophila / Hu human; RHD is the Rel homology domain; high values mean tight binding
Conditions in all cases: dsDNA, one strand shown
[1] = molecular target: T1, GST-Ap-NF-kB RHD (Exaiptasia pallida (Aiptasia), UniProt A0A913YAJ5 2-422)
T1 sequence: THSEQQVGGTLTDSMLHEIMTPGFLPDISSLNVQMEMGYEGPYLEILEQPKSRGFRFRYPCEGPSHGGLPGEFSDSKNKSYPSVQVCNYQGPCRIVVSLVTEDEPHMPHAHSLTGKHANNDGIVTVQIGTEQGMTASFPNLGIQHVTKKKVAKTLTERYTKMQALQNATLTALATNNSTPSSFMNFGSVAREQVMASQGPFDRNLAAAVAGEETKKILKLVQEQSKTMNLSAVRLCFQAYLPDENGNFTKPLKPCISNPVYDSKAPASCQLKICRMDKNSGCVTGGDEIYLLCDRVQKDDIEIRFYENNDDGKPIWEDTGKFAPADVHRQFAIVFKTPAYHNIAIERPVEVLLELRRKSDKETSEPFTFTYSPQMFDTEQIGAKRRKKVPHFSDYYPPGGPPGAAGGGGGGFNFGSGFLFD

[2] = molecular target: T2, GST-Nv-NF-kB (Cys allele) (Nematostella vectensis, UniProt E5G601 2-411)
T2 sequence: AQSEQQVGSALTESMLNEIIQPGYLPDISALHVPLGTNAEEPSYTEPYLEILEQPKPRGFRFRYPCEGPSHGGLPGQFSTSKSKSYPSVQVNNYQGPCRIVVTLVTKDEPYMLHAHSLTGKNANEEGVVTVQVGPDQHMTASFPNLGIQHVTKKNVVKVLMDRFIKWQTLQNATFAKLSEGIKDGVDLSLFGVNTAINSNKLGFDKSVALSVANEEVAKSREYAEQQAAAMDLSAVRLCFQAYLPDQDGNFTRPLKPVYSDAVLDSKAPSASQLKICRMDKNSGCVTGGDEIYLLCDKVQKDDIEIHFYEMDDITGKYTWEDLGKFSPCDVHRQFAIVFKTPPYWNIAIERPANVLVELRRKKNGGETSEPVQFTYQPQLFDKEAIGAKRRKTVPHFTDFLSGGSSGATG

[3] = molecular target: T3, GST-Nv-NF-kB (Ser allele) (Nematostella vectensis, UniProt A7UNT2 2-411)
T3 sequence: T2 sequence with Q21R, C66S, S207N, E215Q, V217A, E225K, A268E, D399E

[4] = molecular target: T4, GST-Co-NF-kB (Capsaspora owczarzaki, UniProt F1ARL5 200-546)
T4 sequence: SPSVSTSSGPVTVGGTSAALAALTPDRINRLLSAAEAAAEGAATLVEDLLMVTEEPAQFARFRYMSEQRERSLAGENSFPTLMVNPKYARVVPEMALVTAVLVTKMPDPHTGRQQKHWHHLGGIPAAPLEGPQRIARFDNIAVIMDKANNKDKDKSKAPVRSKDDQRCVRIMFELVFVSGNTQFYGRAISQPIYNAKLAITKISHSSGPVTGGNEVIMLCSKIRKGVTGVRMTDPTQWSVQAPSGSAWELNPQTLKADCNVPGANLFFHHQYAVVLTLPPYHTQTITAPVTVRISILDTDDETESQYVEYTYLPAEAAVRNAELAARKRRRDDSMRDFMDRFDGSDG

[5] = molecular target: T5, GST-Dm-Relish (Drosophila melanogaster, UniProt Q94527 99-473)
T5 sequence: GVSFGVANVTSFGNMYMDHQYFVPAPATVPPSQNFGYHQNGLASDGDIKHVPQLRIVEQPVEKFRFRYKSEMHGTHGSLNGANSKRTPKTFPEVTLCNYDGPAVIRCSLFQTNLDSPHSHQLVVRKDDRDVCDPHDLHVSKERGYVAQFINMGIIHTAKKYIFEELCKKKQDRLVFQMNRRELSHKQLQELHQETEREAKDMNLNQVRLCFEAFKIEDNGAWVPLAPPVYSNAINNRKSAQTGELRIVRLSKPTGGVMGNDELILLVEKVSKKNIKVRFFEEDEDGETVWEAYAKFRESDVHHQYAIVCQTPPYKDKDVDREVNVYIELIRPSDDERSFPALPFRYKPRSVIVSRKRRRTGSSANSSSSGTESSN

[6] = molecular target: T6, GST-Aq-NF-kB (Amphimedon queenslandica, UniProt A9Y5G7 2-389)
T6 sequence: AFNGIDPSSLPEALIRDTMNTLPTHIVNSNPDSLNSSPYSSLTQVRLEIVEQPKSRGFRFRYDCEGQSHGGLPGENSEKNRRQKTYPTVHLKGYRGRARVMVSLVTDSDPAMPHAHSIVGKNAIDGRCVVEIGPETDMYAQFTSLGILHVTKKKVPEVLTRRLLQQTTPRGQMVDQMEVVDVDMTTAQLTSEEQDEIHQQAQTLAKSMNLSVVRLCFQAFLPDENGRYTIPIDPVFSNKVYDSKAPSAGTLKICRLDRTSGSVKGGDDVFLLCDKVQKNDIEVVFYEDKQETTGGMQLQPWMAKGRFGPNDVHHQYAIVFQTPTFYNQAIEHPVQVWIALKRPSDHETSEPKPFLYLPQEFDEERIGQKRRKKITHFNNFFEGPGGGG

[7] = molecular target: GST-Hu-p50 (Homo sapiens, UniProt P19838 7-356)
GST-Hu-p50, sequence (P19838 7-356): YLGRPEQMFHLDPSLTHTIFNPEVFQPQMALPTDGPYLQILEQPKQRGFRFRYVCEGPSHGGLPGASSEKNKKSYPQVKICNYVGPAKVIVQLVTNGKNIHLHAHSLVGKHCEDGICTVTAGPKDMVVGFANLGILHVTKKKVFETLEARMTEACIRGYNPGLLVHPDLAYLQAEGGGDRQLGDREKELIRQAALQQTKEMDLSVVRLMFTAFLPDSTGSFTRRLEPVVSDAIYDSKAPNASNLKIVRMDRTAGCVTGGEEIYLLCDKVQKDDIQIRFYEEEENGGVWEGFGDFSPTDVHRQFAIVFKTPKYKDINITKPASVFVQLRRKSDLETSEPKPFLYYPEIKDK

Sequence | binding signal [1] | binding signal [2] | binding signal [3] | binding signal [4] | binding signal [5] | binding signal [6] | binding signal [7]
CCGATTAACATCAATTATCCCCCTGATGTTAATCGGGTCTTGATTCGCTTGACGCTGCTG | 6.74 z-score | 5.48 z-score | 6.6 z-score | 7.87 z-score | 4.31 z-score | 5.15 z-score | 5.52 z-score
CCGATTAACATCACGAAATCCCCTGATGTTAATCGGGTCTTGATTCGCTTGACGCTGCTG | 8.93 z-score | 9.59 z-score | 11.6 z-score | 4 z-score | 8.34 z-score | 6.39 z-score | 7.74 z-score
CCGATTAACATCAGGACGCCCCCTGATGTTAATCGGGTCTTGATTCGCTTGACGCTGCTG | 6.15 z-score | 5.13 z-score | 3.21 z-score | 1.59 z-score | 3.85 z-score | 7.57 z-score | 4.71 z-score
CCGATTAACATCAAAACTCCCCGTGATGTTAATCGGGTCTTGATTCGCTTGACGCTGCTG | 7.7 z-score | 6.47 z-score | 6.9 z-score | 5.87 z-score | 7.5 z-score | 6.24 z-score | 5.74 z-score
CCGATTAACATCAAGTAACCCCCTGATGTTAATCGGGTCTTGATTCGCTTGACGCTGCTG | 6.04 z-score | 4.44 z-score | 4.98 z-score | 3.76 z-score | 6.97 z-score | 5.32 z-score | 5.24 z-score
CCGATTAACATCAGGGGGCACCCTGATGTTAATCGGGTCTTGATTCGCTTGACGCTGCTG | 5.39 z-score | 3.36 z-score | 2.57 z-score | 2.17 z-score | 3.84 z-score | 5.62 z-score | 3.84 z-score
CCGATTAACATCAGGGGAACCCATGATGTTAATCGGGTCTTGATTCGCTTGACGCTGCTG | 7.48 z-score | 5.77 z-score | 6.55 z-score | 4.47 z-score | 8.55 z-score | 4.7 z-score | 4.58 z-score
CCGATTAACATCAAGTTTCCCCCTGATGTTAATCGGGTCTTGATTCGCTTGACGCTGCTG | 8.07 z-score | 8.22 z-score | 11.2 z-score | 11.4 z-score | 4.83 z-score | 6.51 z-score | 7.11 z-score
